From PubChem BioAssay (NCI)
About 83,000 compounds went through this panel and 20% of them were active in at least one assay; those are over-represented in the sample as a whole.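 Interpretation: 100, growth as untreated; towards 0, rising growth inhibition; 0, no net growth; 0 to -100, cell death. Compounds scoring below 10 were considered active.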 Unmarked numbers belong to inactive results. Calls of active or inactive are those of the source.

Tests used:
Assay in all cases: NCI-60 one-dose screen, 48 h (100 = growth as untreated, 0 = no growth, -100 = all killed)
Settings in all cases: 10 µM unless noted
[1] = tested on: SK-MEL-2 melanoma
[2] = tested on: EKVX NSCLC
[3] = tested on: SN12C renal
[4] = tested on: UO-31 renal
[5] = tested on: TK-10 renal
[6] = tested on: ACHN renal
[7] = tested on: CAKI-1 renal
[8] = tested on: A498 renal
[9] = tested on: CCRF-CEM leukemia
[10] = tested on: MOLT-4 leukemia

Compound `COc1ccccc1Cn1cc(C#N)c(N)c1C(=O)c1ccc(Br)cc1` has a growth [1] of 98.6%, a growth [2] of 85.2% and a growth [3] of 92.1%. The growth [4] was 78.1%, the growth [5] was 108% and the growth [6] was 96.6%. For the same compound, the growth [7] was 80.6%, the growth [8] was 77.7% and the growth [9] was 91.4%. For the same compound, the growth [10] was 85.4%.

`CC(C)(C)OC(=O)Nc1ccc(-c2cccc(Oc3ccc4nnc(Cl)n4n3)c2)cc1` gave a growth [1] of 65.8%, a growth [2] of 86.7% and a growth [3] of 78.7%. The growth [4] was 67.6%, the growth [5] was 71.1% and the growth [6] was 88%. It also gave a growth [7] of 83.6%, a growth [8] of 70.1% and a growth [9] of 60.4%. It also gave a growth [10] of 46.3%.

For `CCNC(=O)Oc1ccc(/C(=C(/C)c2ccc(Cl)cc2)c2ccc(OCCN3CCCCCC3)cc2)cc1`, the growth [1] was 64.2%, the growth [2] was 56.1% and the growth [3] was 36.7%. For the same compound, the growth [4] was -9.5% (active), the growth [5] was 84.5% and the growth [6] was 42.1%. For the same compound, the growth [7] was 10.3%, the growth [8] was 64.7% and the growth [9] was 12.7%. The growth [10] was 13%.

`CN1CCN(CC#CCn2c3c(c4ccccc42)C[C@]2(C)[C@H]4CC=C5[C@@H]6CC(C)(C)CC[C@]6(C(=O)N6CCOCC6)CC[C@@]5(C)[C@]4(C)CC[C@H]2C3(C)C)CC1` was tested, and the growth [1] was 119%, the growth [2] was 75.2% and the growth [3] was 81.1%. The growth [4] was 56.5%, the growth [5] was 135% and the growth [6] was 93%. For the same compound, the growth [7] was 64.5%, the growth [8] was 92.4% and the growth [9] was 35%. The growth [10] was 33.9%.

`COc1cc2oc(-c3cccc(NC(=O)[C@@H](N)C(C)C)c3)cc(=O)c2c(OC)c1OC` gave a growth [1] of 102%, a growth [2] of 98.4% and a growth [3] of 101%. The growth [4] was 76.3%, the growth [5] was 97.7% and the growth [6] was 100%. The growth [7] was 91.1%, the growth [8] was 95.7% and the growth [9] was 97.9%. It also gave a growth [10] of 99.9%.

For `CN1CCN(c2ccc(Nc3nc(NCCNS(=O)(=O)c4ccc(Cl)cc4)c4sccc4n3)cc2)CC1`, the growth [1] was 110%, the growth [2] was 91.6% and the growth [3] was 97.7%. The growth [4] was 80%, the growth [5] was 128% and the growth [6] was 98.2%. It also gave a growth [7] of 72.8%, a growth [8] of 94.2% and a growth [9] of 75.7%. For the same compound, the growth [10] was 73.6%.

For `COc1cc2cc(Oc3ccc(NC(=O)Nc4ccc(F)c(C(F)(F)F)c4)cc3)c(C)nc2cc1OCCN(C)C`, the growth [1] was 115%, the growth [2] was 97.6% and the growth [3] was 96.4%. It also gave a growth [4] of 86.6%, a growth [5] of 106% and a growth [6] of 106%. The growth [7] was 85.1%, the growth [8] was 93.6% and the growth [9] was 15.8%. It also gave a growth [10] of 89.5%.

With `CCN(CC)S(=O)(=O)c1ccc(-c2nc(C(Cl)Cl)nc3cc(-c4ccc(F)cc4)nn23)cc1` the growth [1] was 82.3%, the growth [2] was 32% and the growth [3] was 67.6%. For the same compound, the growth [4] was 27.6%, the growth [5] was 49.9% and the growth [6] was 0.483% (active). It also gave a growth [7] of 12%, a growth [8] of 56.2% and a growth [9] of 73.9%. It also gave a growth [10] of 56.6%.

With `NC(=O)c1ncn2c(=O)n(CCF)nnc12` the growth [1] was -6.14% (active), the growth [2] was 92.5% and the growth [3] was 85.5%. It also gave a growth [4] of 41%, a growth [5] of 44.3% and a growth [6] of 62.2%. It also gave a growth [7] of 34%, a growth [8] of 101% and a growth [9] of 28.5%. It also gave a growth [10] of 29.9%.

`Cc1c(C(=O)/C=C/c2ccc(Cl)cc2)nnn1-c1ccc2oc(=O)ccc2c1` showed a growth [1] of 110%, a growth [2] of 91.2% and a growth [3] of 92.3%. The growth [4] was 73.4%, the growth [5] was 104% and the growth [6] was 94.6%. For the same compound, the growth [7] was 88.6%, the growth [8] was 103% and the growth [9] was 92.3%. For the same compound, the growth [10] was 98.9%.

`O=C(NCCNc1cc(-c2cn(-c3ccccc3)nc2-c2cccc(O)c2)ccn1)Nc1cc(C(F)(F)F)cc(C(F)(F)F)c1` was tested, and the growth [1] was 93.7%, the growth [2] was 90.6% and the growth [3] was 95.5%. It also gave a growth [4] of 77.1%, a growth [5] of 94.4% and a growth [6] of 96.9%. The growth [7] was 88.9%, the growth [8] was 76.6% and the growth [9] was 101%. For the same compound, the growth [10] was 84.9%.

`Cc1ccc(OCc2occc2C(=O)N2CCOCC2)cc1` was tested, and the growth [1] was 107%, the growth [2] was 96.5% and the growth [3] was 103%. It also gave a growth [4] of 90.9%, a growth [5] of 97.3% and a growth [6] of 111%. For the same compound, the growth [7] was 93.7%, the growth [8] was 98.1% and the growth [9] was 94.5%. For the same compound, the growth [10] was 109%.

For `N#C/C(=C\c1ccc(-c2ccc(Cl)cc2)o1)C(=O)Nc1ncc(Cc2ccc(Br)cc2)s1`, the growth [1] was 83.1%, the growth [2] was 19.6% and the growth [3] was -29.9% (active). For the same compound, the growth [4] was 52.9%, the growth [5] was -35.6% (active) and the growth [6] was -34.6% (active). The growth [7] was -7.28% (active), the growth [8] was -25.5% (active) and the growth [9] was 34.8%. It also gave a growth [10] of 55.8%.

In the case of `COc1ccc2sc(NC(=O)CCCCCCNC(=O)C(O)(O)C(F)(F)F)nc2c1`, the growth [1] was -17.5% (active), the growth [2] was 23.3% and the growth [3] was 10.5%. The growth [4] was -13.7% (active), the growth [5] was -12.4% (active) and the growth [6] was -26.8% (active). The growth [7] was -16.3% (active), the growth [8] was -35.2% (active) and the growth [9] was 24.6%. The growth [10] was 13%.

`Brc1cccc(-c2cc(-c3ccc4c(c3)OC=CO4)[nH]n2)c1` showed a growth [1] of 58.7%, a growth [2] of 56.7% and a growth [3] of 59.3%. For the same compound, the growth [4] was 50.4%, the growth [5] was 108% and the growth [6] was 43.7%. The growth [7] was 29.9%, the growth [8] was 42.6% and the growth [9] was 22%. The growth [10] was 29.2%.

In the case of `COc1ccc(-c2c3c(cn2Cc2cccc(OC)c2)-c2oncc2CCC3)cc1`, the growth [1] was 96.2%, the growth [2] was 97.6% and the growth [3] was 96.6%. For the same compound, the growth [4] was 81%, the growth [5] was 106% and the growth [6] was 102%. It also gave a growth [7] of 76.1%, a growth [8] of 96.8% and a growth [9] of 96.8%. It also gave a growth [10] of 98.6%.

For `CN(C)CC(=O)Nc1nc(-c2cccc(NS(=O)(=O)c3cccc4c(N(C)C)cccc34)c2)cs1`, the growth [1] was 94.1%, the growth [2] was 68.9% and the growth [3] was 75.3%. For the same compound, the growth [4] was 70.4%, the growth [5] was 107% and the growth [6] was 88.2%. The growth [7] was 78.8%, the growth [8] was 101% and the growth [9] was 83.7%. It also gave a growth [10] of 80.4%.

In the case of `COc1ccc(CC(C)=C(c2ccc(OCCN3CCCC3)cc2)c2ccc(OCCN3CCCC3)cc2)cc1`, the growth [1] was -91.8% (active), the growth [2] was -90.8% (active) and the growth [3] was -82.9% (active). The growth [4] was -94.9% (active), the growth [5] was -94.4% (active) and the growth [6] was -96% (active). The growth [7] was -89.1% (active), the growth [8] was -87.5% (active) and the growth [9] was -40.8% (active). The growth [10] was -60.3% (active).

`O=C(Nc1cc(C(F)(F)F)cc(C(F)(F)F)c1)Nc1ccc2oc(=O)ccc2c1` was tested, and the growth [1] was -18.5% (active), the growth [2] was 9.09% (active) and the growth [3] was -7.21% (active). The growth [4] was 1.64% (active), the growth [5] was 16.1% and the growth [6] was -3.53% (active). The growth [7] was 1.47% (active), the growth [8] was -1.96% (active) and the growth [9] was 17.5%. It also gave a growth [10] of 19.7%.

In the case of `CCN(CC)c1ccc(/C=N/NC(=O)c2ccc(NS(C)(=O)=O)cc2)c(O)c1`, the growth [1] was 40.7%, the growth [2] was 15.6% and the growth [3] was 31.4%. The growth [4] was 13.1%, the growth [5] was 47.9% and the growth [6] was 15.9%. For the same compound, the growth [7] was 18.8%, the growth [8] was 18.9% and the growth [9] was 6.1% (active). The growth [10] was 9.84% (active).

With `O=C(CSc1cc[n+](CCCCO)c2ccccc12)n1ccc2ccccc21` the growth [1] was 111%, the growth [2] was 89.3% and the growth [3] was 103%. It also gave a growth [4] of 63.6%, a growth [5] of 155% and a growth [6] of 96.4%. For the same compound, the growth [7] was 81.9%, the growth [8] was 114% and the growth [9] was 107%. It also gave a growth [10] of 95.8%.

Compound `COc1ccc(-c2nc(C#N)c(N3CCC(S(=O)(=O)N4CCOCC4)CC3)o2)cc1` has a growth [1] of 102%, a growth [2] of 105% and a growth [3] of 99.5%. It also gave a growth [4] of 89.1%, a growth [5] of 131% and a growth [6] of 97.8%. The growth [7] was 92.9%, the growth [8] was 100% and the growth [9] was 101%. It also gave a growth [10] of 98.3%.

For `Cc1csc(/N=C(N)/N=C(\N)c2cccnc2)n1`, the growth [1] was 68.2%, the growth [2] was 82.8% and the growth [3] was 80.1%. The growth [4] was 77.7%, the growth [5] was 116% and the growth [6] was 78.4%. The growth [7] was 60.1%, the growth [8] was 59.6% and the growth [9] was 79.2%. It also gave a growth [10] of 83%.

In the case of `NS(=O)(=O)c1ccc(Nc2nc(Nc3ccccc3)nc(N3N=C(c4ccc(Cl)cc4)CC3c3ccc(Cl)cc3)n2)cc1` (stereo not given), the growth [1] was 65.6%, the growth [2] was 56.9% and the growth [3] was 40.2%. The growth [4] was 48.9%, the growth [5] was 89.3% and the growth [6] was 32.6%. The growth [7] was 42.7%, the growth [8] was 55.8% and the growth [9] was 14.2%. For the same compound, the growth [10] was 17.3%.

Compound `O=S(=O)(Oc1ccc(-c2cn3ccoc3n2)cc1)C1CCCCC1` has a growth [1] of 99.4%, a growth [2] of 100% and a growth [3] of 103%. For the same compound, the growth [4] was 97.4%, the growth [5] was 105% and the growth [6] was 105%. It also gave a growth [7] of 92.3%, a growth [8] of 90% and a growth [9] of 87.2%. For the same compound, the growth [10] was 93.5%.

`C[C@@H]1OCC2(CCN(c3cnc(C(=O)Nc4cc(F)cc5cccnc45)cn3)CC2)[C@@H]1N` showed a growth [1] of 97.9%, a growth [2] of 78.2% and a growth [3] of 59.6%. The growth [4] was 41.1%, the growth [5] was 90.8% and the growth [6] was 31.8%. It also gave a growth [7] of 45.8%, a growth [8] of 71.9% and a growth [9] of 15.7%. It also gave a growth [10] of 20.8%.
